We go through 38 molecules from PubChem BioAssay (EPA / NIEHS).

The AC50 is the concentration at which the activity in the assay is half-maximal.

The nature of test [1]: TOX21_p53_BLA_p3_viability: Viability Assessment in the Tox21 HCT-116 p53 Agonism Beta-lactamase Assay, Phase 3 (AID 2283593).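 Also: cells exposed to compound for 16 h before reading.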 Summed up: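 Cellular ATP was quantified by CellTiter-Glo luminescence, read after 30 min at room temperature. Beforehand, HCT116 cells (4000/well) received compound 5 h post-seeding, 217-fold diluted from DMSO, then incubated 16 h at 37C.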
The target of test [2] is Cellular tumor antigen p53 (Homo sapiens) (UniProt P04637). Put plainly: TOX21_p53_BLA_p3_ratio: Tox21 HCT-116 p53 Agonism Beta-lactamase Assay, Ratio, Phase 3 (AID 2283596). Summed up:
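Cells were seeded at 4000/well, rested 5 h at 37C, then dosed with DMSO compound solutions (217-fold dilution) for 16 h. CCF4-AM substrate was loaded for 2 h at room temperature, and the 460/530 nm emission ratio was fitted for gain of signal versus DMSO.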

For test [3] the target is unchanged. Kind of test: TOX21_p53_BLA_p5_ratio: Tox21 HCT-116 p53 Agonism Beta-lactamase Assay, Ratio, Phase 5 (AID 2283599). Summed up:
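Beta-lactamase reporter ratio (blue 460 nm over green 530 nm, 405 nm excitation) after 2 h CCF4-AM loading, in HCT-116 cells exposed 16 h at 37 C to compounds pinned at 217-fold dilution. Increases relative to DMSO baseline scored.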

The nature of test [4]: TOX21_p53_BLA_p5_viability: Viability Assessment in the Tox21 HCT-116 p53 Agonism Beta-lactamase Assay, Phase 5 (AID 2283600). Summed up:
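Luciferase-coupled ATP quantitation of cells treated for 16 h (37C, 5% CO2) with test chemicals delivered in DMSO via a 217-fold dilution; 4000 cells/well; reagent incubated 30 min at room temperature before luminescence reading.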

The target in test [5] is Cellular tumor antigen p53 (Homo sapiens) (UniProt P04637). Kind of test: TOX21_p53_BLA_p4_ratio: Tox21 HCT-116 p53 Agonism Beta-lactamase Assay, Ratio, Phase 4 (AID 2283601). Summed up:
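Signal is the blue/green (460nm/530nm) ratio of cleaved versus uncleaved CCF4-AM substrate, read after 2 h substrate loading. Cells were HCT116 carrying the p53-responsive beta-lactamase reporter, dosed 16 h at 37C, 5% CO2; CellTiter-Glo measured in parallel.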

Test [6] in a line: TOX21_p53_BLA_p4_viability: Viability Assessment in the Tox21 HCT-116 p53 Agonism Beta-lactamase Assay, Phase 4 (AID 2283597).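 Also: hits lower the luminescence signal meaning cytotoxicity.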 In outline: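 Cytotoxicity was inferred from loss of CellTiter-Glo luminescence. HCT116 cells had been dosed with compounds after 5 h plating, incubated 16 h at 37C and 5% CO2, and exposed to the CCF4-AM substrate for 2 h.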
A short description of test [7]: ACEA_ER_AUC_viability: ACEA Biosciences xCELLigence Real-Time Cell Analysis on Estrogen Receptor Agonism for Viability (AID 2283782).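 Also: hit means loss of impedance signal meaning reduced cell growth or viability.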 Summed up: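 Viability endpoint: reduced impedance area under the curve relative to DMSO, recorded by real-time electrode sensing over ~80 h of continuous exposure. Duplicate plates of T47D in hormone-depleted medium; eight concentrations, 1:4 dilutions, 100 uM maximum.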

Inconclusive results are not listed. Activity calls are given as the source filed them. The calls were made as follows: active = hit-call score of the fitted dose curve at least 0.9, where 1 is the maximum; inconclusive = response in the unintended direction; inactive = score below 0.9.

Cellular tumor antigen p53 (Homo sapiens), sequence (P04637 whole entry, looked up): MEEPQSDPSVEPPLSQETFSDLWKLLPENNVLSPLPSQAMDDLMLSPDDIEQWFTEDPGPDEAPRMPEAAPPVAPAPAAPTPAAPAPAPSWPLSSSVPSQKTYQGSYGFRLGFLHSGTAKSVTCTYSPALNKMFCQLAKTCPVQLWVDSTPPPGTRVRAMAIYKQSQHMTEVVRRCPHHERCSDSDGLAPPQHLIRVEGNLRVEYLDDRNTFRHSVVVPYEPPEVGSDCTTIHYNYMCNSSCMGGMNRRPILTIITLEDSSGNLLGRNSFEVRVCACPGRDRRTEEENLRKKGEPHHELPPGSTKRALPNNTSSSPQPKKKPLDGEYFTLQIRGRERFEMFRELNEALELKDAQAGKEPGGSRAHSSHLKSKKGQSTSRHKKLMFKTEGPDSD

Turning to `CN(C)CCCNCCCN`, the outcome in test [1], in test [2], in test [3], in test [4] and in test [5] was inactive.
In the case of `Cc1ccc(S(=O)(=O)NC(=O)NC2CCCC2)cc1`, the outcome in test [1], in test [2], in test [3], in test [4] and in test [5] was inactive.
On to `O=c1oc2c(O)c(O)cc3c(=O)oc4c(O)c(O)cc1c4c23`, for which the result in test [1], in test [2] and in test [3] was inactive.
Consider `CC#N`, for which the call in test [1], in test [2] and in test [3] was inactive.
As to `CC(O)CCCCn1c(=O)c2c(ncn2C)n(C)c1=O` (stereo not given), the result in test [1], in test [2], in test [3] and in test [5] was inactive.
As to `COc1cc(Cl)ccc1Cl`, the molecule was classed as inactive in test [1], in test [2], in test [6] and in test [4].
`O=P(O)(O)OP(=O)(O)OP(=O)(O)O`: the result in test [1], in test [2], in test [3], in test [4] and in test [5] was inactive.
`CC(=O)c1cnccn1`: the outcome in test [1], in test [2], in test [3] and in test [5] was inactive.
For `CCNS(=O)(=O)c1ccc(C)cc1`, the call in test [1], in test [2], in test [3], in test [4] and in test [5] was inactive.
Turning to `C[C@H]1O[C@H](O[C@H]2[C@H](O)[C@@H](O)[C@@H](O[C@H]3[C@H](O)[C@@H](O)[C@H](O)O[C@@H]3CO)O[C@@H]2CO)[C@H](O)[C@@H](O)[C@@H]1N[C@H]1C=C(CO)[C@@H](O)[C@H](O)[C@H]1O`, the call in test [1], in test [2], in test [3], in test [4] and in test [5] was inactive.
As for `Cc1ccccc1C(=O)Nc1ccc(C(=O)N2CCCC(O)c3cc(Cl)ccc32)c(C)c1` (stereo not given), the molecule was classed as inactive in test [1], in test [2], in test [3] and in test [4].
`CCOC(=O)Nc1ccc2c(c1)N(C(=O)CCN1CCOCC1)c1ccccc1S2`: the outcome in test [1] and in test [3] was inactive.
In the case of `FC(F)(F)c1ccccc1`, the result in test [1], in test [3], in test [4] and in test [5] was inactive.
On to `CCCC(=O)Nc1ncnc2c1ncn2[C@@H]1O[C@@H]2COP(=O)(O)O[C@H]2[C@H]1OC(=O)CCC`, for which the outcome in test [1], in test [3], in test [4] and in test [5] was inactive.
Turning to `O=C1N=C2SCCN2C(=O)C1Cc1ccc(Cl)cc1` (stereo not given), the molecule was classed as inactive in test [1], in test [6] and in test [4].
In the case of `COc1ccc(C)cc1[N+](=O)[O-]`, the call in test [1], in test [3] and in test [4] was inactive.
As for `CCCCCCCCCCCCCC=O`, the outcome in test [1], in test [3] and in test [4] was inactive.
Turning to `CCOC(=O)C(C)(C)C`, the result in test [1], in test [3], in test [4] and in test [5] was inactive.
As to `Cc1c(O)cc2c(c1C)O[C@](C)(CCC[C@H](C)CCC[C@H](C)CCCC(C)C)CC2`, the molecule was classed as inactive in test [1], in test [6], in test [3] and in test [5].
As for `COc1cc2c(cc1OC)C(C(C(=O)N(CCc1ccc(OC)c(OC)c1OC)CCc1ccc(OC)c(OC)c1OC)c1ccccc1)=NCC2` (stereo not given), the result in test [1], in test [6], in test [3], in test [4] and in test [5] was inactive.
In the case of `O=C(O[C@@H](C(=O)O)[C@@H](OC(=O)c1ccccc1)C(=O)O)c1ccccc1`, the outcome in test [1], in test [3] and in test [4] was inactive.
For `CCC=C1OC(=O)c2ccccc21`, the molecule was classed as inactive in test [1], in test [6], in test [3], in test [4] and in test [5].
Take `CCCCOC(=O)C(=O)OCCCC`: the molecule was called inactive in test [1], in test [6], in test [3] and in test [5].
With `CCCCCCCCCCCC[N+](C)(C)CCCS(=O)(=O)[O-]`, the call in test [1], in test [6], in test [3] and in test [5] was inactive.
On to `C=CCCCCCCCCCCC`, for which the outcome in test [1], in test [6], in test [3] and in test [5] was inactive.
Regarding `O=C(O)/C=C/c1cnc[nH]1`, the molecule was classed as inactive in test [1], in test [6] and in test [5].
Turning to `CS(=O)(=O)O`, the outcome in test [1], in test [6] and in test [3] was inactive.
For `CCCCC(=O)O[C@]1(C(=O)CO)CC[C@H]2[C@@H]3CCC4=CC(=O)CC[C@]4(C)[C@H]3[C@@H](O)C[C@@]21C`, the molecule was called inactive in test [1], in test [6], in test [4] and in test [5].
Turning to `COc1cc(C[C@@H]2NCCc3cc(O)c(O)cc32)cc(OC)c1OC`, the molecule was called inactive in test [1], in test [2], in test [4] and in test [5].
With `CC(=O)OCC(=O)[C@@]1(O)CC[C@H]2[C@@H]3C[C@H](C)C4=CC(=O)C=C[C@]4(C)[C@H]3[C@@H](O)C[C@@]21C`, the result in test [1], in test [6], in test [3] and in test [5] was inactive.
Consider `CC1=C(/C=C/C(C)=C/C=C/C(C)=C/C=C/C=C(C)/C=C/C=C(C)/C=C/C2=C(C)C(=O)CCC2(C)C)C(C)(C)CCC1=O`, for which the molecule was classed as inactive in test [1], in test [3], in test [4] and in test [5].
Take `CCC(=O)OC(OP(=O)(CCCCc1ccccc1)CC(=O)N1C[C@H](C2CCCCC2)C[C@H]1C(=O)O)C(C)C` (stereo not given in full): the outcome in test [1], in test [6], in test [4] and in test [5] was inactive.
For the molecule `C=CC(=O)NC(C)C`, the result in test [1], in test [6] and in test [5] was inactive.
Turning to `CCNC(=O)[C@@H]1CCCN1C(=O)[C@H](CCCN=C(N)N)NC(=O)[C@H](CC(C)C)NC(=O)[C@@H](CC(C)C)NC(=O)[C@H](Cc1ccc(O)cc1)NC(=O)[C@H](CO)NC(=O)[C@H](Cc1c[nH]c2ccccc12)NC(=O)[C@H](Cc1cnc[nH]1)NC(=O)[C@@H]1CCC(=O)N1`, the call in test [1], in test [6] and in test [3] was inactive.
In the case of `COc1ccc(CC2c3cc(OC)c(OC)cc3CC[N+]2(C)CCC(=O)OCCCCCOC(=O)CC[N+]2(C)CCc3cc(OC)c(OC)cc3C2Cc2ccc(OC)c(OC)c2)cc1OC` (stereo not given), the molecule was classed as inactive in test [1] and in test [6].
As to `COCCOC(=O)CC#N`, the call in test [1], in test [3], in test [4] and in test [5] was inactive. In addition, the AC50 in test [7] was 50 µM (active).
In the case of `C/C=C(/CC[C@@H](C)[C@H]1CC[C@H]2C3=CC[C@H]4[C@H](C)[C@@H](O)CC[C@]4(C)[C@H]3CC[C@]12C)C(C)C`, the outcome in test [1], in test [6] and in test [4] was inactive.
As for `CC(C)c1ccccc1C(C)C`, the molecule was classed as inactive in test [1], in test [4] and in test [5]. In test [3], the half-maximal activity concentration (AC50) was 67 µM (active).
